From PubChem BioAssay come the findings set out here.

Active and inactive are the calls of the source.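 How the source made its calls, unless noted: active means compound that reduces growth-factor-driven endothelial tube area in a mixed cell culture, no cutoff stated; inactive means the rest.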 Positions of bridges follow the written chain, without caps; N, C: chain ends. Non-standard residues stand in square brackets, D forms with d. Residues, ends and D or L forms follow the SMILES beside them. hArg = N=C(N)NCCCC[C@H](N)C(=O)O; Mpa = O=C(O)CCS

A short description of assay [1]: stimulators of nuclear beta-catenin in C2C12, primary screen, imaging, WNT3A-conditioned medium, mouse C2C12, NPC library (AID 1117326; in the data active means nuclear beta-catenin stimulation mostly above about 4.2%, no sharp cut-off; inactive means mostly below about 10%; further: reference of the scale not given here). Conditions: stronger effect = higher value.
Assay [2] in a line: stimulators of insulin release from INS-1E, primary screen, cell-based, 5 mM glucose, NPC library (AID 1117329;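 active means compound raises insulin release from rat beta cells at 5 mM glucose, no numeric limit stated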; further: reference of the scale not given here). Conditions: rat INS-1E insulin secretion, at 10 µM, stronger effect = higher value.
Assay [3] is described as follows: growth inhibition of GSK3B-pretreated HCT116 cells – cell-based, CellTiter-Glo, 0.2 to 20 µM (AID 1117336;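 active means compounds lowering colon cancer cell viability after pretreatment blocking the GSK3B kinase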). Conditions: HCT116 viability after GSK3B inhibitor, at 20 µM, stronger effect = higher value. On the technique in general: Cellular ATP, detected with luciferase, serves as a proxy for viable cell number.
A short description of assay [4]: inhibition of endothelial tube formation, primary screen, imaging, VEGF stimulated, CD31 staining, tube area, NPC library (AID 1117340). The following applies: VEGF-stimulated ADSC/ECFC co-culture, at 10 µM, stronger effect = higher value.
The nature of assay [5]: glucagon-like peptide 1 release enhancers, primary assay, NCI-H716 cell line, NPC library (AID 1117341;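 active means compound raises GLP1 secretion from the human gut endocrine cells, with no numeric limit stated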; further: reference of the scale not given here). Conditions: NCI-H716 cells, at 10 µM, stronger effect = higher value.
A short description of assay [6]: HCT116 colon cancer cell growth inhibition, primary screen, CellTiter-Glo luminescence, NPC library (AID 1117342;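 active means compounds that lower survival of HCT116 colon cancer cells in the luminescence readout, no numeric limit stated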). Conditions: at 20 µM (top of the series).
A short description of assay [7]: CellTiter-Glo luminescent readout of SW480 viability loss, NPC library primary (AID 1117343;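 active means compounds that lower viability of the colon cancer cells in the luminescence readout, with no numeric limit stated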). The following applies: CellTiter-Glo luminescence; at 20 µM (top of the series).
A short description of assay [8]: decreased DLD-1 cellular survival, CellTiter-Glo luminescent readout, NPC compound collection, primary HTS (AID 1117346;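 active means compounds that lower survival of DLD-1 colon cancer cells in the luminescence readout, no cutoff given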). The following applies: DLD-1 viability, CellTiter-Glo luminescence; at 20 µM (top of the series).

Take `C[C@H]1O[C@@H](O[C@H]2CC[C@@]3(C)[C@H](CC[C@@H]4[C@@H]3C[C@@H](O)[C@]3(C)[C@@H](C5=CC(=O)OC5)CC[C@]43O)C2)C[C@H](O)[C@@H]1O[C@H]1C[C@H](O)[C@H](O[C@H]2C[C@H](O)[C@H](O[C@@H]3O[C@H](CO)[C@@H](O)[C@H](O)[C@H]3O)[C@@H](C)O2)[C@@H](C)O1`: the nuclear beta-catenin stimulation is -1% (inactive) in assay [1] (at 10 µM) and -0.7% in assay [1] (stimulation, at 2 µM). For the same molecule, the insulin secretion stimulation in assay [2] is -0.5% (inactive). In addition, the viability decrease in assay [3] is 65% (active). The tube area decrease in assay [4] is 108% (active). For the same molecule, the GLP1 secretion stimulation in assay [5] was 8% (inactive). For the same molecule, the inhibition of viability in assay [6] was 54.5% (active). For the same molecule, the viability decrease (inhibition) was 69.4% (active) in assay [7] and 79.5% (active) in assay [8].
Consider `NCCC(=O)[N-][C@@H](Cc1cnc[nH]1)C(=O)O.[Zn]`, for which the nuclear beta-catenin stimulation in assay [1] (at 10 µM) is -0.4% (inactive); in assay [1] (stimulation, at 2 µM) it was -0.2%. Further, the insulin secretion stimulation in assay [2] is -0.8% (inactive). Moreover, the viability decrease in assay [3] was -1.2% (inactive). Moreover, the tube area decrease in assay [4] was 9.1% (inactive). The GLP1 secretion stimulation in assay [5] was 1.7% (inactive). In assay [6], the inhibition of viability was -12.4% (inactive). In addition, the viability decrease (inhibition) in assay [7] is -14.8% (inactive); in assay [8], 5.9% (inactive).
With `Nc1nc2ccccc2n1Cc1ccc(F)cc1`, the nuclear beta-catenin stimulation was 0.8% (inactive) in assay [1] (at 10 µM) and -2% in assay [1] (stimulation, at 2 µM). Also, the insulin secretion stimulation in assay [2] was 0.8% (inactive). Further, the viability decrease in assay [3] is 56.4% (active). In addition, in assay [4], the tube area decrease was 15.1% (inactive). In addition, in assay [5], the GLP1 secretion stimulation is -0.6% (inactive). Also, the inhibition of viability in assay [6] was 74.9% (active). The viability decrease (inhibition) in assay [7] is 84% (active); in assay [8], 43% (inactive).
Regarding `Nc1nc(N)c(-c2ccccc2)s1`, the nuclear beta-catenin stimulation in assay [1] (at 10 µM) is 0.4% (inactive); in assay [1] (stimulation, at 2 µM), 2.2%. In addition, the insulin secretion stimulation in assay [2] is -2% (inactive). Besides, the viability decrease in assay [3] is -1.63% (inactive). For the same molecule, the tube area decrease in assay [4] was 16.7% (inactive). In addition, the GLP1 secretion stimulation in assay [5] was 2.1% (inactive). In addition, the inhibition of viability in assay [6] was 10.2% (inactive). Also, the values for the viability decrease (inhibition) in assay [7] and in assay [8] were 48.5% (inactive) and 2.53% (inactive), respectively.
Regarding `O=C(O)CCC(=O)O`, the nuclear beta-catenin stimulation is 0% (inactive) in assay [1] (at 10 µM) and 0.2% in assay [1] (stimulation, at 2 µM). Besides, in assay [2], the insulin secretion stimulation is -1% (inactive). In assay [3], the viability decrease was -5.25% (inactive). Also, the tube area decrease in assay [4] is -24.1% (inactive). The GLP1 secretion stimulation in assay [5] is 1.6% (inactive). Moreover, in assay [6], the inhibition of viability was -15.8% (inactive). Also, the figures for the viability decrease (inhibition) in assay [7] and in assay [8] were 10% (inactive) and -6.5% (inactive), respectively.
Take `O=C1Nc2cc(Cl)ccc2Oc2ccccc21`: the nuclear beta-catenin stimulation in assay [1] (at 10 µM) is 0% (inactive); in assay [1] (stimulation, at 2 µM) it was -0.5%. Also, the insulin secretion stimulation in assay [2] was -0.2% (inactive). Moreover, in assay [3], the viability decrease was 55.1% (active). Also, the tube area decrease in assay [4] is 17.8% (inactive). Moreover, the GLP1 secretion stimulation in assay [5] is -0.4% (inactive). For the same molecule, the inhibition of viability in assay [6] is 10.7% (inactive). The viability decrease (inhibition) in assay [7] is -6.3% (inactive); in assay [8], -57.3% (inactive).
On to `CCCCCCCCCCCCCCNCCO`, for which the nuclear beta-catenin stimulation was 10.8% (inactive) in assay [1] (at 10 µM) and 10.6% in assay [1] (stimulation, at 2 µM). In assay [2], the insulin secretion stimulation was -1.5% (inactive). Moreover, the viability decrease in assay [3] is 62.8% (active). In addition, in assay [4], the tube area decrease is 103% (active). The GLP1 secretion stimulation in assay [5] was 34.8% (active). Moreover, the inhibition of viability in assay [6] was 32.6% (inactive). In addition, the values for the viability decrease (inhibition) in assay [7] and in assay [8] were 121% (active) and 103% (active), respectively.
Regarding `NC(=O)[C@@H]1CSSCCC(=O)N[C@@H](CCCCN=C(N)N)C(=O)NCC(=O)N[C@@H](CC(=O)O)C(=O)N[C@@H](Cc2c[nH]c3ccccc23)C(=O)N2CCC[C@H]2C(=O)N1` ([Mpa][hArg]GDWPC-NH2; disulfide 1-7), the nuclear beta-catenin stimulation was 3.6% (inactive) in assay [1] (at 10 µM) and 5.8% in assay [1] (stimulation, at 2 µM). For the same molecule, the insulin secretion stimulation in assay [2] is 3.95% (inactive). Also, the viability decrease in assay [3] was 19.6% (inactive). Besides, in assay [4], the tube area decrease is 79.4% (active). Further, the GLP1 secretion stimulation in assay [5] was -2.7% (inactive). In addition, the inhibition of viability in assay [6] was 9.3% (inactive). For the same molecule, the viability decrease (inhibition) in assay [7] was 0.7% (inactive); in assay [8], 0.2% (inactive).
On to `Cc1ccccc1C(=O)Nc1ccc(C(=O)N2CCCC(N(C)C)c3ccccc32)cc1` (stereo not given), for which the nuclear beta-catenin stimulation in assay [1] (at 10 µM) is 58.3% (active); in assay [1] (stimulation, at 2 µM), 30%. Further, in assay [2], the insulin secretion stimulation was 2.4% (inactive). For the same molecule, the viability decrease in assay [3] was 18.9% (inactive). In addition, in assay [4], the tube area decrease was 59.2% (active). Also, the GLP1 secretion stimulation in assay [5] was 2.1% (inactive). Moreover, the inhibition of viability in assay [6] was 80.2% (active). Further, the viability decrease (inhibition) in assay [7] was 80.2% (active); in assay [8], 59% (active).
Turning to `CCCCCOc1ccc(C2SC(=O)NC2=O)cc1OCC` (stereo not given), the nuclear beta-catenin stimulation is -0.1% (inactive) in assay [1] (at 10 µM) and 11.7% in assay [1] (stimulation, at 2 µM). Also, the insulin secretion stimulation in assay [2] is 0.7% (inactive). The viability decrease in assay [3] was 46.8% (inactive). Further, in assay [4], the tube area decrease is 5.8% (inactive). In addition, the GLP1 secretion stimulation in assay [5] is 3.7% (inactive). The inhibition of viability in assay [6] was 32.6% (inactive). For the same molecule, the viability decrease (inhibition) is 6.6% (inactive) in assay [7] and 11.8% (inactive) in assay [8].
As to `Cc1ncc(C[n+]2csc(CCOP(=O)(O)O)c2C)c(N)n1`, the nuclear beta-catenin stimulation was 0.8% (inactive) in assay [1] (at 10 µM) and -0.6% in assay [1] (stimulation, at 2 µM). Further, the insulin secretion stimulation in assay [2] was -0.4% (inactive). The viability decrease in assay [3] is -15.6% (inactive). For the same molecule, in assay [4], the tube area decrease is -8.2% (inactive). Also, the GLP1 secretion stimulation in assay [5] is 1% (inactive). In assay [6], the inhibition of viability is -0.4% (inactive). The viability decrease (inhibition) in assay [7] is -13.2% (inactive); in assay [8], 17.1% (inactive).
On to `CC(=O)SC[C@@H](Cc1ccccc1)C(=O)NCC(=O)OCc1ccccc1`, for which the nuclear beta-catenin stimulation is -0.9% (inactive) in assay [1] (at 10 µM) and 0.5% in assay [1] (stimulation, at 2 µM). The insulin secretion stimulation in assay [2] was -1.4% (inactive). The viability decrease in assay [3] is -9.8% (inactive). Further, the tube area decrease in assay [4] is 18.9% (inactive). The GLP1 secretion stimulation in assay [5] was -4.5% (inactive). Moreover, the inhibition of viability in assay [6] is -2% (inactive). Also, the values for the viability decrease (inhibition) in assay [7] and in assay [8] were -6.1% (active) and -5.9% (inactive), respectively.
In the case of `O=C(O)Cc1csc(-c2ccc(Cl)cc2)n1`, the nuclear beta-catenin stimulation is -0.7% (inactive) in assay [1] (at 10 µM) and -0.2% in assay [1] (stimulation, at 2 µM). The insulin secretion stimulation in assay [2] was 0.4% (inactive). Besides, the viability decrease in assay [3] is -4.4% (inactive). For the same molecule, in assay [4], the tube area decrease is 0.8% (inactive). Further, the GLP1 secretion stimulation in assay [5] is -2.9% (inactive). In addition, the inhibition of viability in assay [6] was -9.9% (inactive). In addition, the viability decrease (inhibition) was -3.2% (inactive) in assay [7] and -11% (inactive) in assay [8].
In the case of `O=C(c1ccccc1)c1ccccc1`, the nuclear beta-catenin stimulation in assay [1] (at 10 µM) was 0.7% (inactive); in assay [1] (stimulation, at 2 µM), 1.3%. Further, the insulin secretion stimulation in assay [2] is -0.6% (inactive). Further, the viability decrease in assay [3] was 8.9% (inactive). The tube area decrease in assay [4] was -20.2% (inactive). The GLP1 secretion stimulation in assay [5] is 2.4% (inactive). In addition, the inhibition of viability in assay [6] was 22.5% (inactive). In addition, the figures for the viability decrease (inhibition) in assay [7] and in assay [8] were 21% (inactive) and 9.1% (inactive), respectively.
In the case of `CCCCCC(N)=O`, the nuclear beta-catenin stimulation in assay [1] (at 10 µM) was 1.3% (inactive); in assay [1] (stimulation, at 2 µM), 2.1%. For the same molecule, the insulin secretion stimulation in assay [2] is -1.1% (inactive). The viability decrease in assay [3] was -27.2% (inactive). The tube area decrease in assay [4] was 8.8% (inactive). Also, the GLP1 secretion stimulation in assay [5] is 0.3% (inactive). Moreover, in assay [6], the inhibition of viability was 2.8% (inactive). For the same molecule, the viability decrease (inhibition) is 44.1% (inactive) in assay [7] and -11.8% (inactive) in assay [8].
